The results in this text go back to PubChem BioAssay.

Potency and affinity values are given separately. Records with an inconclusive call do not appear. Entries that show only a call come without a potency. The source made the active and inactive calls.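 The calls were made as follows, unless noted: active = fitted dose curve reaches 40% lysis signal rise at or below the highest valid concentration tested for that sample; inconclusive = flat fit between 30% and 70%, or poor curve fit; inactive = signal falls, stays flat within 30%, or no crossing.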

The first assay in a line: fungal growth arrest, C. neoformans – Alamar Blue, cherry-picks, dose response (AID 686998;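 active = falling signal with fitted half-maximal potency no higher than twice the top valid tested dose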). As to conditions: Cryptococcus neoformans growth, 24 h; series mostly up to 35 µM. (Resazurin is reduced to fluorescent resorufin, in cell work by metabolically active cells.)
On to `Cc1cccc(C)c1NC(=O)CN(C)C(=O)C1CC1C` (centres undefined), for which the molecule was called inactive.

Regarding `CC(C)NC(=O)Nc1ccc2c(c1)C(=O)N([C@@H](C)CO)C[C@H](C)[C@@H](CN(C)S(=O)(=O)c1cccs1)OCCCC[C@H](C)O2`, the call was inactive.

Regarding `C[C@@H]1CCCCO[C@H](CN(C)C(=O)CCCN(C)C)[C@@H](C)CN([C@H](C)CO)C(=O)c2cc(NC(=O)Cc3ccccc3)ccc2O1`, the outcome was inactive.

For the molecule `O=C(Nc1ccccc1N1CCOCC1)c1cccc([N+](=O)[O-])c1`, the molecule was called inactive.

Take `COc1cccc(S(=O)(=O)N(C)C[C@@H]2OCc3ccccc3-c3ccccc3C(=O)N([C@@H](C)CO)C[C@@H]2C)c1`: the result was inactive.

`C[C@@H]1CN([C@@H](C)CO)C(=O)c2cc(NC(=O)C3CC3)ccc2O[C@H]1CN(C)CC1CCCCC1`: the outcome was inactive.

Regarding `COC(=O)C1=C(C)N(Cc2ccccc2)C(=S)N[C@H]1c1ccc(Br)cc1`, the outcome was inactive.

Regarding `C[C@H]1CN([C@@H](C)CO)C(=O)Cc2cc(N(C)C)ccc2O[C@@H]1CN(C)C(=O)Nc1ccc(C(F)(F)F)cc1`, the molecule was called inactive.

As for `CC(C)NC(=O)Nc1ccc2c(c1)C(=O)N([C@@H](C)CO)C[C@@H](C)[C@@H](CN(C)C(=O)NC(C)C)OCCCC[C@@H](C)O2`, the outcome was inactive.

As to `Cc1noc(C)c1S(=O)(=O)Nc1ccc2c(c1)CC(=O)N([C@H](C)CO)C[C@H](C)[C@H](CN(C)S(=O)(=O)c1cccs1)O2`, the call was inactive.

`Cc1noc(C)c1NC(=O)Nc1ccc2c(c1)C(=O)N([C@@H](C)CO)C[C@H](C)[C@H](CN(C)CC1CCCCC1)O2`: the result was inactive.

Turning to `O=C(CC1CC1)N1[C@@H]2CN(S(=O)(=O)c3ccccc3)c3ccccc3[C@@H]2[C@@H]1CO`, the molecule was classed as inactive.

Regarding `O=C(NCCc1ccccc1)[C@@H]1[C@@H](CO)[C@@H]2Cn3c(cccc3=O)[C@H]1N2C(=O)C1CCC1`, the result was inactive.

A further assay is described as follows: C. neoformans lysis by adenylate kinase leakage – AK release luminescence, cherry-picks, dose response (AID 687000).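 Also: luminescent detection of adenylate kinase leaking from lysed yeast.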 As to conditions: 4 h, 100% = twice the neutral-control signal; series mostly up to 15 µM.
For the molecule `CC(=O)c1sc(NC(=O)c2cc(-c3ccccc3)nn2-c2ccccc2)nc1C`, the outcome was inactive.

Regarding `Cc1ccc(N2CCN(C(CCc3ccccc3)C(=O)Nc3c(C)cccc3C)CC2)cc1` (centres undefined), the call was inactive.

`Cc1ccc(NC(=O)C2CCC(=O)N2)cc1C` (centres undefined): the outcome was inactive.

In the case of `Cc1ccc(-n2ncc3c(SCC(N)=O)ncnc32)cc1C`, the outcome was inactive.

Regarding `C(=Nn1cnnc1)c1ccc2c(c1)CCC2`, the molecule was classed as inactive.

`Cc1cccc(NC(=O)CN(C)C(=O)C2CCCC2)c1C`: the result was inactive.

Take `Cc1ccc2cc(NC(=O)c3ccccc3)ccc2n1`: the molecule was classed as inactive.

As to `COC(=O)C1=C(C)N(Cc2ccc(Br)cc2)C(=S)NC1c1cccc(Br)c1` (centres undefined), the molecule was classed as inactive.

As for `O=C(C1CCOCC1)N1C[C@H]2[C@@H](c3ccccc31)[C@@H](CO)N2Cc1ccccc1Cl`, the call was inactive.

Turning to `Cc1cccc(C)c1NC(=O)C1CCCCN1C` (centres undefined), the outcome was inactive.

With `Cc1ccc(NC(=O)C2(N3CCC3=O)CCCCC2)cc1`, the call was inactive.

On to `C[C@@H]1CN([C@@H](C)CO)C(=O)Cc2cc(NS(=O)(=O)c3ccccc3)ccc2O[C@@H]1CN(C)Cc1ccc(Cl)c(Cl)c1`, for which the result was inactive.

In the case of `C[C@@H]1CN([C@H](C)CO)S(=O)(=O)c2ccc(-c3ccccc3)cc2O[C@H]1CN(C)C(=O)C1CCCCC1`, the call was inactive.

Turning to `O=C(CN(c1ccccc1)S(=O)(=O)c1ccc(F)cc1)N1CCCCCC1`, the call was inactive.

With `CN1CCN(CCCNC(=O)c2ccc(/C=C3\Oc4ccccc4N(Cc4ccccc4F)C3=O)cc2)CC1`, the call was inactive.

Take `CO[C@@H]1CN(C)C(=O)c2ccc(NS(=O)(=O)c3ccc(Oc4ccccc4)cc3)cc2OC[C@H](C)NC[C@H]1C`: the call was inactive.

Turning to `Cc1ccc(S(=O)(=O)N2CC[C@@H]3[C@H](CO)Nc4ccc(-c5ccccc5F)cc4[C@@H]32)cc1`, the call was inactive.

For the molecule `O=C(COc1ccccc1)NCc1ccc2c(c1)OCO2`, the molecule was classed as inactive.

For `O=C(c1ccco1)N1N=C(c2cccs2)CC1c1cc([N+](=O)[O-])ccc1O` (centres undefined), the molecule was classed as inactive.

On to `CC(C)CC#Cc1ccc2c(c1)O[C@H](CN(C)C(=O)C1CCC1)[C@@H](C)CN([C@@H](C)CO)S2(=O)=O`, for which the molecule was called inactive.

For `Cc1ccc(NC(=S)Nc2ccc(Cl)c(Cl)c2)c(OC(F)F)c1`, the result was inactive.

`CC(=O)c1sc(NC(=O)C2(F)C(F)(F)C(F)(F)C(F)(F)C(F)(F)C2(F)F)nc1C`: the outcome was inactive.

Take `CC(C)NC(=O)Nc1ccc2c(c1)CC(=O)N([C@H](C)CO)C[C@H](C)[C@@H](CN(C)C(=O)Nc1ccc3c(c1)OCO3)O2`: the result was inactive.

In the case of `Cc1cccc(NC(=S)NN(Cc2ccccc2)c2ccccc2)c1C`, the molecule was called inactive.

Turning to `N#C[C@H]1[C@@H](c2ccc(C#CCC3CCCC3)cc2)[C@@H](CO)N1C(=O)c1ccccn1`, the call was inactive.

`C/C=C/c1ccc([C@@H]2[C@H]3CN(C(=O)Nc4ccc(OC)cc4)CCCCN3[C@H]2CO)cc1`: the call was inactive.
